Laboratory results as given in PubChem BioAssay AID1159580 (chemical genetic matrix, 2015).
The whole screen tested about 5,500 compounds, of which about 2,000 (36%) were called active. About 18% were inconclusive and are not listed. No stated cut-off is given here; in the data, active means normalized growth mostly below about 0.91 (no sharp cut-off); inconclusive means no clear call, values can overlap the other calls; inactive means mostly above about 0.92. Some of the results follow.

Experiment: chemical genetic growth profiling, strain panel (AID 1159580);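 further: tested at 20 µM; growth read once vehicle control cultures reached saturation at 30 °C; 1 = growth at the plate median or of vehicle wells; lower values mean less growth of the strain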
Conditions: S. cerevisiae deletion strains, growth OD

Measured: normalized growth

COc1ccc2oc3ccccc3c(=O)c2c1
inactive: locus YAL021C, strain ccr4, hits give low values 0.948 | locus YCR088W, strain abp1, hits give low values 0.956 | locus YDL005C, strain med2, hits give low values 0.978 | locus YDL035C, strain GPR1, hits give low values 0.861 | locus YDL040C, strain nat1, hits give low values 0.935 | locus YDR001C, strain nth1, hits give low values 0.944 | locus YDR069C, strain doa4, hits give low values 0.918 | locus YDR159W, strain sac3, hits give low values 0.901 | locus YDR297W, strain sur2, hits give low values 0.935 | locus YEL037C, strain rad23, hits give low values 0.925 | locus YER015W, strain faa2, hits give low values 0.931 | locus YER155C, strain BEM2, hits give low values 0.997 | locus YER167W, strain BCK2, hits give low values 0.918 | locus YFR010W, strain ubp6, hits give low values 0.904 | locus YGL227W, strain vid30, hits give low values 0.94 | locus YGR252W, strain gcn5, hits give low values 0.799 | locus YHR027C, strain rpn1, hits give low values 0.939 | locus YIL073C, strain SPO22, hits give low values 0.736 | locus YJL092W, strain hpr5, hits give low values 0.944 | locus YJL115W, strain asf1, hits give low values 0.948 | locus YJL129C, strain trk1, hits give low values 0.921 | locus YJL154C, strain vps35, hits give low values 0.947
active: locus YAL026C, strain drs2, hits give low values 0.884 | locus YAL030W, strain snc1, hits give low values 0.926 | locus YBL061C, strain skt5, hits give low values 0.896 | locus YBR009C, strain hhf1, hits give low values 0.712 | locus YBR021W, strain FUR4, hits give low values 1.22 [resistant] | locus YBR023C, strain chs3, hits give low values 0.874 | locus YBR171W, strain sec66, hits give low values 0.886 | locus YBR229C, strain ROT2, hits give low values 0.885 | locus YBR231C, strain swc5, hits give low values 0.76 | locus YBR279W, strain paf1, hits give low values 0.883 | locus YCL011C, strain gbp2, hits give low values 0.899 | locus YCL016C, strain dcc1, hits give low values 0.842 | locus YCL029C, strain bik1, hits give low values 0.884 | locus YCL061C, strain MRC1, hits give low values 0.9 | locus YCL069W, strain vba3, hits give low values 0.922 | locus YDL074C, strain BRE1, hits give low values 0.762 | locus YDL101C, strain DUN1, hits give low values 0.76 | locus YDL134C, strain PPH21, hits give low values 0.791 | locus YDL185W, strain tfp1, hits give low values 0.809 | locus YDL192W, strain arf1, hits give low values 0.814 | locus YDR101C, strain arx1, hits give low values 0.88 | locus YDR137W, strain rgp1, hits give low values 0.556 | locus YDR150W, strain NUM1, hits give low values 0.904 | locus YDR162C, strain NBP2, hits give low values 0.437 | locus YDR195W, strain ref2 1.28 [resistant] | locus YDR318W, strain mcm21, hits give low values 0.862 | locus YDR334W, strain swr1, hits give low values 0.852 | locus YDR335W, strain msn5, hits give low values 0.874 | locus YDR388W, hits give low values 0.901 | locus YDR392W, strain spt3, hits give low values 0.35 | locus YDR502C, strain sam2, hits give low values 0.848 | locus YEL003W, strain gim4, hits give low values 0.819 | locus YEL061C, strain CIN8 (second series), hits give low values 0.676 | locus YEL061C, strain CIN8, hits give low values 0.718 | locus YER016W, strain bim1, hits give low values 0.903 | locus YER110C, hits give low values 0.837 | locus YER111C, strain swi4, hits give low values 0.87 | locus YER155C, strain BEM2 (second series), hits give low values 0.249 | locus YGL078C, strain dbp3, hits give low values 0.9 | locus YGL086W, strain mad1, hits give low values 0.836 | locus YGL167C, strain pmr1, hits give low values 0.902 | locus YGL173C, strain kem1, hits give low values 0.882 | locus YGL240W, strain doc1, hits give low values 0.785 | locus YGL248W, strain PDE1, hits give low values 0.836 | locus YGL253W, strain hxk2, hits give low values 0.74 | locus YGR135W, strain pre9, hits give low values 0.811 | locus YHR013C, strain ard1, hits give low values 0.631 | locus YHR030C, strain SLT2, hits give low values 0.656 | locus YHR079C, strain IRE1 (second series), hits give low values 0.902 | locus YHR094C, strain hxt1, hits give low values 0.912 | locus YHR129C, strain ARP1, hits give low values 0.897 | locus YHR142W, strain chs7, hits give low values 0.688 | locus YHR200W, strain rpn10, hits give low values 0.862 | locus YIL066C, strain RNR3, hits give low values 0.761 | locus YIL125W, strain kgd1, hits give low values 0.9 | locus YIR030C, strain dcg1, hits give low values 0.91 | locus YJL095W, strain BCK1 (second series), hits give low values 0.65 | locus YJL095W, strain BCK1, hits give low values 0.428 | locus YJL134W, strain LCB3, hits give low values 0.913 | locus YJL164C, strain tpk1, hits give low values 0.844 | locus YJL166W, strain qcr8, hits give low values 0.756 | locus YJL168C, strain set2, hits give low values 0.903 | locus YJL187C, strain SWE1 (second series), hits give low values 0.828
